High-throughput results (PubChem)
TDP1 cell CPT = growth inhibition of DT40 Tdp1-/-;hTDP1 cells with camptothecin (screen for TDP1 inhibitors); 12% of 420,000 active; AID 686979; Potency, µM (titrated, usually from 46.2 µM), hits mostly inhibitors; chicken DT40 Tdp1-/-;hTDP1 cells + 20 nM CPT, ATP luminescence, 48 h; note: nearly all actives have a fitted effect of over 55% in size
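Chicken DT40 Tdp1-/- cells stably complemented with human TDP1 were seeded at 400 cells/well in medium containing 20 nM camptothecin, exposed to pin-transferred compounds, and grown at 37 °C for at least 48 hr. Viability was read as ATP luminescence.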
TGFb SMAD3 inh = blocks TGF-b signaling. HepG2 CAGA-GFP TGF-b/SMAD3 reporter, GFP fluorescence, 18 h; TGF-beta stimulated, 500 pg/mL final. Potency, µM (highest dose often 46.1 µM), hits mostly inhibitors. 1.2% of 410,000 active. AID 588855; note: nearly all actives have a fitted effect of over 65% in size
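Inhibition of TGF-beta-driven CAGA-GFP reporter expression in HEPG2 cells is measured by cellular GFP fluorescence after 18 h stimulation with 500 pg/mL recombinant TGF-beta in 1% FBS medium at 37 degrees C.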
ATXN viability = reduces viability in counter-screen for ATXN expression inhibitors | S2 cells (HEK-293 line with an ATXN2-luciferase reporter) viability, CellTiter-Fluor protease fluorescence, 24 h | 0.49% of 400,000 active | Potency, µM (series often up to 56.7 µM), most hits filed as cytotoxic; note: nearly all actives have a fitted effect of over 40% in size
ATXN2 expr inh = ATXN2 expression inhibition; HEK-293 ATXN2-luciferase reporter, luminescence, 24 h; Potency, µM (series often up to 57 µM), actives largely listed as inhibitors; 0.72% of 360,000 active; AID 1745845; note: nearly all actives have a fitted effect of over 55% in size
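qHTS (up to 57 uM final) was run with 24 h compound exposure of reporter cells at 37 °C. Each well was multiplexed: SteadyGlo luminescence measured ATXN2-luciferase expression after a fluorogenic Gly-Phe-AFC viability readout (25 uM final).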
HepG2 tox = counter-screen for TGF-b inhibitors: cytotoxicity in HepG2 cells; Potency, µM (top dose mostly 46.1 µM), actives largely listed as cytotoxic; HepG2 CAGA-GFP viability, ATP luminescence, 18 h; 0.76% of 410,000 active
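CellTiter-Glo luminescence gave cytotoxicity after 18 hours at 37 degrees C. The cells were HepG2 CAGA-GFP in 1% FBS DMEM, stimulated with 500 pg/mL TGF-beta after compound addition. %Activity was normalised to no-cell wells (complete cell-killing) and DMSO (no toxicity), and curves were fitted and classified.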
TDP1 cell noCPT = qHTS for Inhibitors of human tyrosyl-DNA phosphodiesterase 1 (TDP1): qHTS in cells in absence of CPT. DT40 Tdp1-/- hTDP1 cells, no CPT, ATP luminescence, 48 h. Potency, µM (top dose mostly 46.2 µM), hits mostly inhibitors. 15% of 420,000 active. AID 686978, 2013; note: nearly all actives have a fitted effect of over 55% in size
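Camptothecin absent (DMSO only). Human TDP1-complemented DT40 knockout cells, 400 cells/well, 37 °C for minimum 48 hr; ATP measured via CellTiter-Glo, 30 min dark incubation, luminescence.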
A number is an active result; . = inactive; ? = inconclusive; / = no result given; ! = a repeat was not active; [ ] = another dose, or the depositor's remark. Compounds with a hit are over-represented: about 17% of the library has one in this group of screens. Calls come from the whole dose curve; as a rule, active = well fitted curve in the direction sought with a large enough effect; inconclusive = small, poorly fitted or top-dose-only effect, or another doubt; inactive = no such curve, though single readings can be large; an effect the other way counts as inactive or inconclusive.

SMILES	TDP1 cell CPT	TGFb SMAD3 inh	ATXN viability	ATXN2 expr inh	HepG2 tox	TDP1 cell noCPT
CC(O)(COc1ccccc1)c1ccc2c(c1)CN(Cc1cccnc1)CCO2 (configuration not stated)	.[9.04 µM]	/	.	/	/	.
COc1ccc2nc3oc(C(=O)NC4CCN(Cc5ccccc5)CC4)cc3cc2c1	17.8µM	.	.	.	.	17.8µM
NC(CCc1ccccc1)c1csc(NC(=O)Nc2cccc(C(F)(F)F)c2)n1 (configuration not stated)	?	?	/	?	11µM	21µM
COc1ccc(CN2CCN(Cc3c[nH]c4ccccc34)CC2)c(OC)c1	.	.	.	/	.	0.29µM
CC(=O)N=c1scc(-c2ccccc2)n1-c1cccc(O)c1	?	.	.	.	.	16.4µM
CC(=O)c1c(O)c2ccccc2n(Cc2ccccc2)c1=O	.	.	.	.	.	.
Cc1ccc(C)c(Cn2c3ccccc3c3cnn(CC(=O)NC(C)CCc4ccccc4)c(=O)c32)c1 (configuration not stated)	3.26µM	.	/	/	.	3.26µM
CCCCN(C(=O)c1cc(S(=O)(=O)N2CCCCC2)ccc1Cl)c1c(N)n(CC(C)C)c(=O)[nH]c1=O	.	.	.	.	.	.
COc1cccc2sc(Nc3nc(-c4ccncc4)cs3)nc12	4.6µM	.	.	.	.	2.9µM
Cc1cc(C)n(CCCNC(=O)C2CC(=O)N(Cc3ccccc3)C2)n1 (configuration not stated)	.	.	.	.	.	.
C#CCNC(=O)C1=C[C@H](c2csc3ccccc23)C[C@H](OCCCCO)O1	?	.	.	.	.	?
COc1cccc(C(=O)C2CCCN(C/C=C/c3ccccc3OC)C2)c1 (configuration not stated)	.	.	.	.	.	?
Cc1cc(C(=O)N(C2CCCCC2)C2CCCCC2)no1	13µM	?	.	.	.	8.2µM
COc1cc(-c2nc(Cn3nnc(C(=O)Nc4ccc(C)cc4C)c3C)c(C)o2)cc(OC)c1OC	?	.	.	.	.	21µM
COc1ccc(N/N=C(\C#N)C(=N)N2CCCCC2)cc1	.	.	?	/	.	?
CCc1nc2ccc(C(=O)NCCc3ccccn3)cn2c1N(CC)Cc1cccc(Br)c1	8.2µM	.	?	?	.	9.2µM
Cc1nn(C)c(Cl)c1NC(=O)OCc1ccc(F)cc1	?	.	.	.	.	16.4µM
COc1ccc(NC(=O)c2cc(C3CCCCN3S(C)(=O)=O)on2)c(C)c1 (configuration not stated)	.	.	.	.	.	.
O=C1O[C@@H](c2ccccc2)C[C@@H](O)[C@H](O)CCc2ccccc21	.	/	.	.	/	.
O=C(C[C@@H]1C/C=C\C[C@H](NC(=O)OCC2c3ccccc3-c3ccccc32)C(=O)OC[C@H]2CCCN2C1=O)N[C@@H](CO)Cc1ccccc1	4.61µM	?	?	?	.	4.61µM
CCc1nc2c(OCc3ccc(Cl)cc3)cccn2c1N(C)C(=O)c1ccco1	16.4µM	?	?	?	.	20.6µM
S=C(N/N=C1\CCc2ccccc21)NC1CCCCC1	?	.	?	/	.	23.1µM
O=C(Cn1cnnn1)Nc1cccc(S(=O)(=O)N2CCCCC2)c1	.	.	.	.	.	.
CC(=O)c1ccc(N(CC(=O)NC2CCCC2)C(=O)c2csnn2)cc1	.	.	.	.	.	.
Cc1ccc(-n2ncc(C(=O)NCCc3ccsc3)c2C2CCN(C(=O)OC(C)(C)C)CC2)cc1C	16.4µM	.	/	/	.	16.4µM
SMILES	TDP1 cell CPT	TGFb SMAD3 inh	ATXN viability	ATXN2 expr inh	HepG2 tox	TDP1 cell noCPT
O=C(Nc1ccc2c(c1)OCO2)c1csc([C@H]2C[C@H](O)[C@@H](CO)O2)n1	.	.	.	.	.	.
CC(C)(C)c1ccc(S(=O)(=O)NCc2nc3cccnc3n2Cc2ccccc2Cl)cc1	?	?	/	/	.	?
O=[N+]([O-])c1ccc(N/N=C/c2ccccc2O)cc1	13µM	?	.	/	.	8.2µM
Cc1ccc(C(=O)NC(=S)Nc2cccc(-c3nc4ccccc4s3)c2)cc1	?	.	.	.	.	.
O=C(NCc1ccc(F)c(F)c1)c1ccc(-c2ccc(F)c(F)c2)c2ccoc12	18µM	.	.	.	.	21µM
CCN(CC)CCN(C(=O)c1ccco1)c1nc2c(C)c(C)ccc2s1	23µM	?	.	.	.	21µM
CCSc1nnc(NC(=O)CSc2nc3c(c(=O)n2CCOC)SC(C)C3)s1 (configuration not stated)	16µM	.	.	.	.	23µM
CC(C)(C)Cc1c(-c2ccc(Br)cc2)nc2ccc(Cl)cn12	21µM	?	?	?	.	?
O=S(=O)(NCCOc1ccccc1F)c1cccc(Br)c1	.	.	.	.	.	.
COc1ccc(C(=O)COC(=O)CN2C(=O)C3C4C=CC(C5CC45)C3C2=O)cc1 (configuration not stated)	.	.	.	.	.	.
CN1CCN(C(=O)c2cccn(Cc3c(Cl)cccc3Cl)c2=O)CC1	.	.	.	.	.	.
CCCCNC(=S)Nc1cccc2cnccc12	13µM	.	.	.	.	23µM
Cc1ccc(/C=C/c2onc(C)c2S(=O)(=O)N2CCC(C(=O)NC(C)(C)C)CC2)cc1	?	.	.	.	.	?
S=c1[nH]cnc2scc(-c3ccc(Br)cc3)c12	?	.	.	?	.	5.8µM
CCN1C(=O)[C@H]2[C@@H](c3ccc(SC4CCCCC4)c(OC)c3)N3CCCC[C@@]3(C(=O)OC)[C@H]2C1=O	?	?	?	.	.	23µM
COc1ccc(C2Nc3ccc(NC(=O)CO)cc3C(=O)N2Cc2cccc(Cl)c2)cc1COc1ccc(NC(C)=O)cc1 (configuration not stated)	?	/	/	/	/	11µM
O=C(CCCCCN1C(=O)[C@@H]2Cc3ccccc3CN2C1=O)Nc1cccc(F)c1	?	?	.	.	.	14.6µM
OCCC1CN(CC2CCCCC2)CCN1CC1CCCCC1 (configuration not stated)	.	.	.	.	.	?
Cc1cccc(NC(=O)c2cc(N3CCOCC3)nc3ccccc23)c1	12µM	.	.	.	.	?
COc1ccc(NC(C)=O)cc1S(=O)(=O)Nc1ccc(OCc2ccccc2)cc1	16.4µM	.	.	.	.	14.6µM
